Bioassay records as filed in PubChem BioAssay.
Sampled rows, rich in hits. Any-hit rate of the full collection: about 28%.
CYP2C19 activ – cytochrome P450 2C19 (human) activation; P33261; recombinant CYP2C19, luciferin-H EGE luminescence; active compounds read high; 0 = fully inhibited enzyme, 1 = untreated enzyme; 96,000 tested, under 10 active; activation factor at 5 µM; AID 1025;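 active = activation factor of at least 2 at 5 µM in the primary screen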;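 note: 0 = wells with 2.5 mM tranylcypromine and 1 = vehicle-only wells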
CYP2C9 activ – increases human cytochrome P450 2C9 activity. P11712. recombinant CYP2C9, luciferin-H conversion, luminescence; active compounds read high; factor 1 = untreated enzyme, 0 = blocked. activation factor at 5 µM. actives 1.4% (n = 96,000). AID 1024;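 active = activation factor of 2 or more for CYP2C9 at a 5 µM dose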;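 note: 0 = sulfaphenazole-blocked wells and 1 = vehicle-only wells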
Target sequence (P11712 whole entry, looked up): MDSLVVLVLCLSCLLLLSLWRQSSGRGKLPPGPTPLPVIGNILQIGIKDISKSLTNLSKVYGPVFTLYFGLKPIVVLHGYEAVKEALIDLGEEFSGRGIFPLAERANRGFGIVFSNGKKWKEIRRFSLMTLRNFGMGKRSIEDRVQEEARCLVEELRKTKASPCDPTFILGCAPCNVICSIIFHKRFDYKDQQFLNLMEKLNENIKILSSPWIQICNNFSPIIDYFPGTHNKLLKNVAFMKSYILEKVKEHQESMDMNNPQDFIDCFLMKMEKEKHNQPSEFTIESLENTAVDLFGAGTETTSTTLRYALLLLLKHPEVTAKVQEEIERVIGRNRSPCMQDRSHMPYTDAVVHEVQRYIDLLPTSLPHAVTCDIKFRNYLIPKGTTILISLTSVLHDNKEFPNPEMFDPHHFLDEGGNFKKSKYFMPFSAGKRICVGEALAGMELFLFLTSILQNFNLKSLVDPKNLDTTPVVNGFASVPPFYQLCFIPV
PTK2B oligo ant – blocks oligomerization of human Pyk2 in cells; AID 1347419; z-score (the deposit names both 25 µM and 10 µM); Q14289; actives 0.83% (n = 99,000); Q293 cells, Pyk2 FERM NanoBiT luminescence; active compounds read low;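 active = Z-score of -3 or lower, scaled per plate to the spread of control and sample wells; inactive = z-score above -3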;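 note: negative z-score means lost luminescence so less FERM oligomerization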
CYP2C9 inh – inhibitors of human CYP2C9 | AID 777 | actives 20% (n = 96,000) | CYP2C9 Supersomes, luciferin-H conversion, luminescence | inhibition, % at 5 µM | P11712;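 active = blocking of liver enzyme CYP2C9 beyond about 50% at 5 µM, limit read from the data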
CYP2C19 inh – inhibitors of human CYP2C19; actives 21% (n = 96,000); CYP2C19 Supersomes, luciferin-H EGE luminescence, 30 min; inhibition, % at 5 µM; P33261;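 active = CYP2C19 inhibition above a set limit at 5 µM in the primary screen, cut at about 50% in these data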;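 note: plate controls were negative control wells for no effect and 2.5 mM tranylcypromine positive control for full effect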
The depositor's hits bear a star; / = not tested or not shown.

SMILES	CYP2C19 activ	CYP2C9 activ	PTK2B oligo ant	CYP2C9 inh	CYP2C19 inh
O=C(CN1C(=O)NC2(CCCCCC2)C1=O)NCc1ccco1	0.9	0.9	-0.52	6	7
O=C(O)c1ccc(-c2ccc(Cl)cc2Cl)o1	1.1	0.7	1.4	32	-7
CCOC(=O)c1c(NC(=O)CN2CCN(C(=O)c3ccco3)CC2)sc2c1CCCC2	/	/	-0.24	/	/
Cc1ccccc1C(=O)NN(C)c1nc2ccccc2nc1C(F)(F)F	0.9	1.3	0.71	-34	10
CC(=O)C1=C(O)C(=O)N(c2nccs2)C1c1ccccc1 (stereo not drawn)	0.9	0.8	0.5	18	14
Cn1c(SCC(=O)Nc2ccc3c(c2)OCCO3)nnc1-c1ccco1	0.5	0.4	-0.45	63*	52*
CC(C)N(Cc1nc(-c2ccc(Cl)cc2)no1)C(=O)C12CC3CC(CC(C3)C1)C2	1	1	1.8	4	2
CC(Oc1ccc(Cl)cc1)C(=O)NCCCn1ccnc1 (stereo not drawn)	0	0.1	-0.32	89*	100*
COC(=O)c1ccc(NC(=O)C23CCC(C)(C(=O)O2)C3(C)C)cc1 (stereo not drawn)	1	1	-0.06	2	0
c1ccc(-n2ncc3c(N4CCCCC4)ncnc32)cc1	0.2	0.2	/	82*	83*
CC1=C(C(=O)OCc2ccccc2)C(c2ccoc2)C(C#N)=C(N)O1 (stereo not drawn)	0.2	0.5	0.28	48	77*
COc1cccc(-c2nnc3sc(-c4ccccc4)nn23)c1	0.9	1	-0.14	0	12
COc1ccc(S(=O)(=O)Nc2ccc3c(c2)OCO3)cc1C(=O)O	0.9	0.9	1.1	11	11
NC(=O)c1ncc(C(F)(F)F)cc1Oc1ccc(C(F)(F)F)cc1	0.2	0.8	0.31	19	75*
Cn1c(CSc2nc3ccccc3n2C)nc2ccccc21	0.2	0.9	0.19	13	84*
COc1cccc(-c2cc(C(=O)N3CCN(c4ncccn4)CC3)c3ccccc3n2)c1	0.3	0	-1.4	96*	73*
CCC(=O)Nc1cccc(-c2cnc3ccccc3n2)c1	0.5	1.1	-0.23	-15	51*
Nc1cc(C(=O)c2cccs2)ccc1Cl	0.1	0.6	-0.3	41	87*
Cc1ccc(S(=O)(=O)/N=S(\C)CC2CC2(Cl)Cl)cc1 (stereo not drawn)	0.4	1.6	0.34	-60	58*
CCC(Sc1nc2ccccc2[nH]1)C(=O)Nc1cc(C)on1 (stereo not drawn)	0.5	0.6	-0.97	37	46
CCN(C(=O)Cn1c(=O)oc2ccccc21)C1CCS(=O)(=O)C1 (stereo not drawn)	1.1	0.9	0.11	6	-10
N#Cc1c(Cl)cccc1-n1ccnc1	0.6	0.5	0.65	51*	41
Cc1ccccc1OCCOc1cccc(/C=N/NC(=O)Cc2nnc(N)s2)c1	1.1	0.9	-1.2	5	-6
CCn1c(SCc2nc3ccccc3s2)nnc1-c1ccccc1	0	0.8	0.28	20	99*
CCSc1nnc(-c2cccnc2)n1-c1ccc(C)c(Cl)c1	0.9	0.9	1.7	8	15
SMILES	CYP2C19 activ	CYP2C9 activ	PTK2B oligo ant	CYP2C9 inh	CYP2C19 inh
Cn1nc(C(=O)N2CCc3ccccc3C2)c2ccccc2c1=O	0.4	0.5	-0.36	54*	58*
COCCN1C(=O)C(CC(=O)Nc2ccc(C(C)=O)cc2)SC1=Nc1ccccc1 (stereo not drawn)	0.5	0.3	0.03	72*	54*
CN(c1ccccc1)S(=O)(=O)c1cccc(NC(=O)Cn2cnc3ccccc3c2=O)c1	0.4	0.1	-1.6	94*	62*
O=C(C1CCCN1C(=O)c1cccs1)N1CCN(Cc2ccc3c(c2)OCO3)CC1 (stereo not drawn)	/	/	1.6	/	/
O=C(Cc1csc(Nc2nc(=S)[nH]c3ccccc23)n1)NCc1ccccc1Cl	0.7	0.2	1.3	83*	35
COc1ccc(CSc2nnc(SCc3ccc([N+](=O)[O-])cc3)s2)cc1	0.8	0.8	1.7	23	17
CCOC(=O)C1CCN(C(=O)/C=C/c2ccc(OC)cc2)CC1	0.1	0.6	-0.08	44	87*
CS(=O)(=O)N1CCN(c2ccccc2NC(=O)CSc2ccc(Cl)cc2)CC1	0.2	0.1	-0.62	87*	78*
O=C(NNC(=O)C1CCN(Cc2ccccc2)CC1)c1cccc(Cl)c1	0.9	0.8	0.57	17	11
